Results: PubChem BioAssay (NCATS)
Records with an inconclusive call do not appear. The source made the active and inactive calls. Calls follow the shape of the dose curve; as a rule, active = well fitted cell-killing curve with a large enough effect; inconclusive = small, poorly fitted or top-dose-only effect, or effect the other way; inactive = flat fitted curve, though single readings scatter.

Assays:
Assay in all cases: Primary qHTS to identify gynecologic anti-cancer compounds using libraries of approved drugs and bioactive compounds (AID 1345084); also: nearly all actives have a fitted effect of over 55% in size
C33A = conditions: Gynecologic cancer cell panel viability, ATPlite luminescence, 48 h; series mostly up to 57.5 µM
Summary of the method: (§1)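 Cells, 1,000 per well, were allowed to settle for 16 h at 37 C before compound addition. Five concentrations were tested for 48 h, and viability was read by ATPlite luminescence after 15 min at room temperature.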

CAOV3 = conditions: Gynecologic cancer cell panel viability, ATPlite luminescence, 48 h; series mostly up to 57.5 µM
Summary of the method: as §1

CASKI = conditions: Gynecologic cancer cell panel viability, ATPlite luminescence, 48 h; series mostly up to 57.5 µM
Summary of the method: as §1

Es-2 = conditions: Gynecologic cancer cell panel viability, ATPlite luminescence, 48 h; series mostly up to 57.5 µM
Summary of the method: as §1

HeLa = conditions: Gynecologic cancer cell panel viability, ATPlite luminescence, 48 h; series mostly up to 57.5 µM
Summary of the method: as §1

Hek293T = conditions: Gynecologic cancer cell panel viability, ATPlite luminescence, 48 h, control line for the selectivity index; series mostly up to 57.5 µM
Summary of the method: as §1

JEG-3 = conditions: Gynecologic cancer cell panel viability, ATPlite luminescence, 48 h; series mostly up to 57.5 µM
Summary of the method: as §1

OV90 = conditions: Gynecologic cancer cell panel viability, ATPlite luminescence, 48 h; series mostly up to 57.5 µM
Summary of the method: as §1

PA-1 = conditions: Gynecologic cancer cell panel viability, ATPlite luminescence, 48 h; series mostly up to 57.5 µM
Summary of the method: as §1

SKOV3 = conditions: Gynecologic cancer cell panel viability, ATPlite luminescence, 48 h; series mostly up to 57.5 µM
Summary of the method: as §1

Tov-21-G = conditions: Gynecologic cancer cell panel viability, ATPlite luminescence, 48 h; series mostly up to 57.5 µM
Summary of the method: as §1

Tov112D = conditions: Gynecologic cancer cell panel viability, ATPlite luminescence, 48 h; series mostly up to 57.5 µM
Summary of the method: as §1

Measured: Potency

CN1CCc2cc3c(cc2C(=O)Cc2cc4c(cc2C1)OCO4)OCO3
inactive: all assays above

COc1cccc(CN(C(=O)CC(C)(C)C)[C@H]2C[C@H](C(=O)N3CCNCC3)N(Cc3ccc4c(c3)OCO4)C2)c1
inactive: all assays above

O=C(NCc1nc2ccccc2c(=O)n1-c1ccc(F)cc1)Nc1ccc(Cl)c(C(F)(F)F)c1
inactive: all assays above

O=C(Nc1cnc(Cl)nc1)c1ccc(F)c(F)c1
inactive: all assays above

C/C=C/C=C/C(=O)O[C@@H]1C=C2COC(=O)[C@]2(O)[C@@]2(C)CCCC(C)(C)[C@H]12
inactive: all assays above

C=C1C(=O)O[C@@H]2[C@H]1CCC(C)=C(CCC(=O)O)[C@@]2(C)O
inactive: all assays above

O=c1cc(N2CCN(c3cccc(C(F)(F)F)c3)CC2)[nH]c(=O)n1C1CCCCC1
inactive: all assays above

CNCc1cc(-c2ccccc2F)n(S(=O)(=O)c2cccnc2)c1
inactive: all assays above

O=C(O)C1=CO[C@@H](O[C@@H]2O[C@H](CO)[C@@H](O)[C@H](O)[C@H]2O)[C@@H]2C(CO)=CC[C@H]12
inactive: all assays above

Cc1cc(C)c(S(=O)(=O)n2cc(C)cc2C)c(C)c1
inactive: all assays above

O=C(NCC(=O)N1CCCC1)Nc1ccc2cnccc2c1
inactive: all assays above

CC1(NC(=O)c2ccc(C#Cc3cccc(F)c3)cn2)COC1
inactive: all assays above

Cc1ccc(-c2ncc[nH]2)cc1NC(=O)c1ccc(OCc2ccccn2)cc1
inactive: all assays above
